Results filed as inconclusive are left out. The source made the active and inactive calls. Rule for the calls: active = hit-call score of the fitted dose curve at least 0.9, where 1 is the maximum; inconclusive = response in the unintended direction; inactive = score below 0.9.

Sequence of Nuclear receptor subfamily 4 group A member 2 (Homo sapiens) (P43354 whole entry, looked up): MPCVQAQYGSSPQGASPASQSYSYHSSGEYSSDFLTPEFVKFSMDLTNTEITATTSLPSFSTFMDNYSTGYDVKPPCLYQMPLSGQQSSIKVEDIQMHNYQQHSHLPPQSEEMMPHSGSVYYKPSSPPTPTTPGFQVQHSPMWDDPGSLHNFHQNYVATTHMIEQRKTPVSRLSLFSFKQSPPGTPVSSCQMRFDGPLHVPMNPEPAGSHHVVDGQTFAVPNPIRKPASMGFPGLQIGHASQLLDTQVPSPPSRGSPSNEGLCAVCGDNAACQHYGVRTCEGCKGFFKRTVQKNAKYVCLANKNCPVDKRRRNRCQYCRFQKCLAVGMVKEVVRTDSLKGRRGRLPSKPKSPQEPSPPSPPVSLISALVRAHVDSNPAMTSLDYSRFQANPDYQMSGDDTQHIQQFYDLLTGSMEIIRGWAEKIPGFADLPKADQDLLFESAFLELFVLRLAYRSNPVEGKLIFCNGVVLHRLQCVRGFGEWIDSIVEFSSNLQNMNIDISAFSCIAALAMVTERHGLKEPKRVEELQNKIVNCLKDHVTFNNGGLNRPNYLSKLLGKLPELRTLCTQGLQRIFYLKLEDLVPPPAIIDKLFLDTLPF

The assay addresses Nuclear receptor subfamily 4 group A member 2 (Homo sapiens) (UniProt P43354). Kind of assay: ATG_NURR1_TRANS: Attagene TRANS-FACTORIAL HepG2 Assay for human Nuclear Receptor Related Protein 1 (NURR1) (AID 2282985). The note with it: HepG2 Attagene TRANS reporter, mRNA readout. The procedure: ATG_TRANS is a cell-based, multiplexed-readout assay that uses HepG2, a human liver cell line, with measurements taken at 24 hours after chemical dosing in a 24-well plate.ATG_NURR1_TRANS is one of 30 assay component(s) measured or calculated from the ATG_TRANS assay. It is designed to make measurements of mRNA induction, a form of inducible reporter, as detected with fluorescence intensity signals by Reverse transcription polymerase chain reaction (RT-PCR) and Capillary electrophoresis technology.Data from the assay component ATG_NURR1_TRANS was analyzed into 1 assay endpoint. This assay endpoint, ATG_NURR1_TRANS, was analyzed in the positive analysis fitting direction relative to DMSO as the negative control and baseline of activity. Using a type of inducible reporter, measures of mRNA for gain-of-signal activity can be used to understand the reporter gene at the transcription factor-level as they relate to the gene NR4A2. Furthermore, this assay endpoint can be referred to as a primary readout, because this assay has produced multiple assay endpoints where this one serves a reporter gene function. To generalize the intended target to other relatable targets, this assay endpoint is annotated to the nuclear receptor intended target family, where the subfamily is orphan.
Human liver HepG2 cells are transiently transfected with multiple reporter transcription units (MRTUs) in 6-well plates using FuGene 6 reagent (Roche; 3 ml FuGene/1 mg DNA). The MRTU constructs are regulated by a cis-regulating element (promoter). […] A major difference between the CIS and TRANS system is that in CIS activities of endogenous TFs are measured, whereas the TRANS assay evaluates changes in activities of exogenous, chimeric NR-Gal4 proteins. […] At the end of 24 hour incubation, total RNA was isolated using TriZol reagent (Invitrogen). The isolated RNA is then reverse-transcribed using oligo(dT) primer and Mo-MLV reverse transcriptase (Invitrogen) with DNAse I (Ambion) treatment for 30 min. The one-tenth of the produced cDNA was amplified by PCR using Taq DNA polymerase (Invitrogen) and two reporter sequence-specific primers. The PCR products were fluorescently labeled by primer extension with 6-arboxyfluorescein (6-FAM) 5'-labeled reporter sequence-specific primer (2 min at 95 C, 20 s at 68 C and 10 min at 72 C) and these products were digested with 5U of HpaI (New England Biolabs) for 2h at 37 C. The fragments were purified using Qiaquick PCR columns (Qiagen), analyzed on an ABI 3130xL genetic analyzer (Applied Biosystems) with peak positions identified by using a set of X-rhodamine (ROX)-labeled MapMarker1000 molecular weight standards (BioVentures). The raw capillary electrophoresis data was processed using Attagraph software (Attagene).
Consider `O=C(O)c1ccccc1C(=O)O`, for which the compound was called inactive.

In the case of `C[C@H]1C[C@H]2[C@@H]3CCC4=CC(=O)C=C[C@]4(C)[C@@]3(F)[C@@H](O)C[C@]2(C)[C@@]1(O)C(=O)CO`, the compound was called inactive.

Consider `CC(C)=CCOC(=O)c1ccccc1`, for which the call was inactive.

With `CC1=NN(c2cc(Cl)c(S(=O)(=O)O)cc2Cl)C(=O)C1N=Nc1ccc(S(=O)(=O)O)cc1` (stereo not given), the compound was classed as inactive.

With `CCCCC(CC)COC(=O)CS` (stereo not given), the call was inactive.

Regarding `CCOc1ccc2c(c1)C(C)CC(C)(C)N2` (stereo not given), the compound was classed as inactive.

Regarding `CCCCCCCCCCCCCCCCCC[N+](C)(C)C`, the compound was classed as inactive.

On to `O=C(C1CCCCC1)N1CC(=O)N2CCc3ccccc3C2C1` (stereo not given), for which the outcome was inactive.

With `CN(C)N=Nc1ccccc1`, the compound was called inactive.

For `CCCCCCCC#N`, the result was inactive.

Take `Cc1cc(-n2nc3ccc(Cl)cc3n2)c(O)c(C(C)(C)C)c1`: the compound was called inactive.

On to `C=CC(C)(CCC=C(C)C)OC(=O)c1ccccc1` (stereo not given), for which the outcome was inactive.

The AC50 is the concentration giving half of the maximal activity seen. Turning to `c1cc[c]([Bi]([c]2ccccc2)[c]2ccccc2)cc1`, the half-maximal activity concentration (AC50) is 37.9 µM (active).

As for `C=C1CC[C@H]2C[C@@H]1C2(C)C`, the compound was called inactive.

For `CCO[Si](OCC)(OCC)c1ccccc1`, the compound was called inactive.

Take `CCCCCCC1CCCC(=O)O1` (stereo not given): the compound was called inactive.

Consider `c1cc(N(CC2CO2)CC2CO2)ccc1Cc1ccc(N(CC2CO2)CC2CO2)cc1` (stereo not given), for which the AC50 was 70.9 µM (active).

As to `CC(=O)Nc1c(I)c(NC(C)=O)c(I)c(C(=O)O)c1I`, the call was inactive.

For `O=C(O)/C=C\C(=O)O`, the result was inactive.

In the case of `Cc1ccccc1S(N)(=O)=O`, the result was inactive.

Turning to `F[B-](F)(F)F`, the compound was called inactive.

`CCC(=O)OCc1ccc(OC)cc1`: the call was inactive.

For the compound `O=C(O)c1nc(Cl)c(Cl)c(Cl)c1Cl`, the call was inactive.

On to `NC(=O)c1ccc(N)cc1`, for which the call was inactive.

With `C=C(C)C(=O)OCCCCCC`, the outcome was inactive.

In the case of `CCCC(=O)OC`, the outcome was inactive.

Turning to `CN(C)CCCN1c2ccccc2CCc2ccc(Cl)cc21`, the compound was classed as inactive.

With `CC(C)(C)NC(=O)[C@@H]1CN(Cc2cccnc2)CCN1C[C@@H](O)C[C@@H](Cc1ccccc1)C(=O)N[C@H]1c2ccccc2C[C@H]1O`, the compound was called inactive.

As for `CCCCCCC(O)CCCCCCCCCCC(=O)OC` (stereo not given), the call was inactive.

As for `CCCCCCCCCCC1CO1` (stereo not given), the result was inactive.

Consider `CC1=C(CC(=O)O)c2cc(F)ccc2/C1=C\c1ccc(S(C)=O)cc1` (stereo not given), for which the call was inactive.

With `O=C(OCc1ccccc1)c1ccccc1`, the result was inactive.

On to `CC[N+](CC)(CC(=O)Nc1c(C)cccc1C)Cc1ccccc1`, for which the outcome was inactive.

Consider `COCCCN`, for which the compound was called inactive.

Consider `CC/C=C/CCO`, for which the call was inactive.

Regarding `CC1=C(CC=O)C(C)(C)CCC1`, the compound was called inactive.

`COc1ccccc1OCC(O)CO` (stereo not given): the call was inactive.

For `OCCOCCOCCOCCOCCO`, the compound was classed as inactive.

Turning to `OCCc1ccccn1`, the outcome was inactive.

Take `CC/C=C\CC/C=C/C(OCC)OCC`: the compound was called inactive.

These data come from PubChem BioAssay (EPA / NIEHS).
